From PubChem BioAssay AID624481 (The Scripps Research Institute Molecular Screening Center, 2012) come the findings set out here.

Calls of active or inactive are those of the source. No stated cut-off is given here; in the data, active means inhibition above about 50%; inactive means the rest.

By inhibition is commonly meant the relative decrease from the control value, in per cent.

This assay deals with Prolyl endopeptidase-like (Mus musculus) (UniProt Q8C167). As to the kind of experiment: mouse PREPL enzyme inhibition by screening hits – biochemical, gel-based competitive ABPP, fluorescence, HTS hits, PREPL inhibitor project (AID 624481). As to conditions: purified mouse PREPL, at 20 µM, active compounds read high.
Chain of Prolyl endopeptidase-like (Mus musculus) (Q8C167 whole entry, looked up): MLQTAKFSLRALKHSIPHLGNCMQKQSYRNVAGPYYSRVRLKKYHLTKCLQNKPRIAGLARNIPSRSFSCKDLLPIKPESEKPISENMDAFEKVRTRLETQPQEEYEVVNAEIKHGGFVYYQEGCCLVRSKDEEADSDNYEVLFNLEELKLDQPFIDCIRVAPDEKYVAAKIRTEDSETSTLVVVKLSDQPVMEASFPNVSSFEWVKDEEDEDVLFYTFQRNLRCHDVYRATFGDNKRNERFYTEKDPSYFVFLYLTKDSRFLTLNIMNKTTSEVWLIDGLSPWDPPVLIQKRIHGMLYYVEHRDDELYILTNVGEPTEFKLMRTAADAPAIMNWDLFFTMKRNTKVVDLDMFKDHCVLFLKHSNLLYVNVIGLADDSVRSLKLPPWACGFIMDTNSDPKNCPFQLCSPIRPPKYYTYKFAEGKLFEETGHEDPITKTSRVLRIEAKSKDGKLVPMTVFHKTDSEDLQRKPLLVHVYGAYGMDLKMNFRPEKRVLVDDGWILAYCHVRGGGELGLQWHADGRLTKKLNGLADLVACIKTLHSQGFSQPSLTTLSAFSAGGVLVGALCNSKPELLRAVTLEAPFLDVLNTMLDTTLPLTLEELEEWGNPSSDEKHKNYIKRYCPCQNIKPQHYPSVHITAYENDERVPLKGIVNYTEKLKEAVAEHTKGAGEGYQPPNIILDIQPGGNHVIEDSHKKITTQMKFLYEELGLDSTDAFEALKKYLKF
For `COc1ccc(N2CCN(C(=O)c3cn(C4CCCC4)c(=O)c4c3c3ccccc3n4C)CC2)cc1`, the inhibition was 92% (active). `COc1ccc(N2CCN(CCC(O)c3ccc4ccccc4c3)CC2)cc1` (stereo not drawn): the inhibition is -79% (inactive).

For `Oc1cc(Nc2ccncc2)cc2cccnc12`, the inhibition was -59% (inactive).
